For orientation: Inhibition means the change of the read-out against control, counted positive when it falls.

From ChEMBL document CHEMBL1157539, “Thousands of chemical starting points for antimalarial lead identification” (Nature, 2010) come the findings set out here.

Common to all, as to format: functional
Assay [1] concerns Plasmodium falciparum. In words: GSK_TCMDC: Inhibition of Plasmodium falciparum 3D7 in whole red blood cells, using parasite LDH activity as an index of growth. Test compounds present at 2uM.
For assay [2], the system named is Plasmodium falciparum. In words: GSK_TCMDC: Inhibition of Plasmodium falciparum Dd2 in whole red blood cells, using parasite LDH activity as an index of growth. Test compounds present at 2uM.
Another assay relates to HepG2. In words: GSK_TCMDC: Percent inhibition of human HepG2 cell line. Test compounds present at 10uM.

For the compound `COc1cc(SC)ccc1C(=O)N1CC(C)CC(C)C1` (stereo not given), the results for the Inhibition with Plasmodium falciparum [1], with Plasmodium falciparum [2] and in the assay on HepG2 were 98%, 66% and 5%, respectively.
For `COCCNCc1ccc(-c2ccc3c(Nc4ccc(Cl)cc4F)ccnc3c2)o1` the same measures were 100%, 100% and 15%.
The like results for `Cc1cccc(CNc2ncc(C)c(NCCC(=O)Nc3ccccc3)n2)c1.O=C(O)C(F)(F)F` were, in that order, 81%, 10% and 18%.
For `O=C(Nc1ccc(CC(=O)N2CCc3cc(Cl)c(N4CCN(C/C=C/c5ccccc5)CC4)cc32)cc1)Nc1cccc([N+](=O)[O-])c1` the same measures were 95%, 27% and 0%.
Take `O=C(O)C(F)(F)F.c1ccc(CN2CCC(NCc3ccccc3-c3ccc(CNC4CCCC4)cc3)CC2)cc1`: the Inhibition in the assay on Plasmodium falciparum [1] is listed as 100%; in the assay with Plasmodium falciparum [2], 33%; in the assay with HepG2, 38%.
In the case of `CCOc1ncccc1CN1CCC(N2CCc3cc(NC(=O)c4ccco4)ccc32)C1` (stereo not given), the Inhibition in the assay with Plasmodium falciparum [1] was determined as 90%; in the assay with Plasmodium falciparum [2], 94%; with HepG2, 3%.
On to `CS(=O)(=O)Nc1cccc(-c2cnc3[nH]cc(-c4ccc(CCC(=O)O)cc4)c3c2)c1`, for which the Inhibition in the assay on Plasmodium falciparum [1] came out at 98%; in the assay on Plasmodium falciparum [2], 78%; in the assay with HepG2, 7%.
For `O=C(Nc1cccc(CN2CCN(C(=O)c3cccc(Cl)c3)CC2)c1)c1cccs1.O=C(O)C(F)(F)F` the same measures were 94%, 94% and 17%.
For `CCNc1cc(C(=O)N[C@@H](Cc2ccccc2)[C@H](O)CNC2(CCC(C)C)CC2)cc(N2CCCCS2(=O)=O)c1.Cl` the same measures were 90%, 52% and 6%.
Regarding `COc1ccc(CC(=O)NC(CCCN2CCC3(CC2)OCc2ccccc23)c2ccc(Cl)c(Cl)c2)cc1` (stereo not given), the Inhibition is listed as 83% in the assay with Plasmodium falciparum [1], 53% in the assay on Plasmodium falciparum [2] and 40% in the assay on HepG2.
For `O=C(NCC1CCN(Cc2ccc(F)cc2)C1)c1cc(-c2cccc(C(F)(F)F)c2)cs1.O=C(O)C(F)(F)F` (stereo not given) the same measures were 93%, 18% and 38%.
The like results for `O=C(NCC1CCC(C(=O)NCc2cccc3ccccc23)CC1)c1ccc(O)c(-c2ccc(Cl)c(Cl)c2)c1` (stereo not given) were, in that order, 100%, 92% and 0%.
The like results for `FC(F)(F)c1ccc2[nH]c(-c3cccc(-c4cccc(CN5CCN(c6ccncc6)CC5)c4)c3)nc2c1.O=C(O)C(F)(F)F` were, in that order, 100%, 99% and 93%.
Turning to `COc1ccc2nccc([C@@H](O)CN3CCC(NC(=O)Cc4cccc5c(Br)cccc45)CC3)c2c1`, the figures for the Inhibition with Plasmodium falciparum [1], in the assay on Plasmodium falciparum [2] and in the assay on HepG2 were 99%, 34% and 15%, respectively.
With `NCCNc1ccc([N+](=O)[O-])cc1C(=O)Nc1cccc(C(F)(F)F)c1`, the figures for the Inhibition in the assay with Plasmodium falciparum [1], in the assay on Plasmodium falciparum [2] and in the assay with HepG2 were 94%, 33% and 1%, respectively.
The like results for `OC1CCC(Nc2ccc3ncc(-c4ccc5ccccc5c4)n3n2)CC1` (stereo not given) were, in that order, 95%, 94% and 52%.
For `COc1ccc2nccc(NCC3(O)CCN(CCc4ccc5c(c4)OCCO5)CC3)c2n1.Cl` the same measures were 100%, 87% and 35%.
For `CCC(=O)Nc1nnc(Cc2ccc(OC)c(OC)c2)s1` the same measures were 93%, 1% and 0%.
Take `Cl.N=C(N)c1ccc(-c2cc3ccc(C(=N)N)cc3[nH]2)cc1`: the Inhibition in the assay with Plasmodium falciparum [1] stood at 99%; in the assay with Plasmodium falciparum [2], 99%; in the assay with HepG2 it was 18%.
For the compound `COc1ccc(-c2nc(NC(=O)Cc3cccc(OC)c3)sc2C)cc1`, the results for the Inhibition in the assay with Plasmodium falciparum [1], in the assay with Plasmodium falciparum [2] and in the assay on HepG2 were 100%, 77% and 1%, respectively.
In the case of `CN(C(=O)NCCc1ccccc1)C1CCN(CCCCCNC(=O)/C=C/c2ccc(Cl)c(Cl)c2)CC1`, the Inhibition in the assay with Plasmodium falciparum [1] amounted to 93%; with Plasmodium falciparum [2] it was 11%; in the assay with HepG2, 43%.
Regarding `Cc1cc(=NN=Cc2ccccn2)c2cc(C(F)(F)F)ccc2[nH]1`, the results for the Inhibition in the assay on Plasmodium falciparum [1], in the assay on Plasmodium falciparum [2] and with HepG2 were 100%, 100% and 0%, respectively.
Turning to `Cc1cc(=NN=CC=Cc2ccccc2)c2ccccc2[nH]1`, the Inhibition turned out to be 100% in the assay with Plasmodium falciparum [1], 69% in the assay with Plasmodium falciparum [2] and 19% in the assay on HepG2.
For `CC(C)NC[C@@H](O)[C@H](Cc1ccccc1)NC(=O)c1cc2c3c(c1)c(C(C)C)cn3CCS(=O)(=O)N2C.O=CO` the same measures were 98%, 99% and 5%.
For `CCOc1ccc(C2CCN(CCCCNC(=O)c3ccc(NC(=O)c4ccc(Cl)cc4)cc3)CC2)c(OCC)c1.Cl` the same measures were 100%, 95% and 14%.
The like results for `CC(CN1CCN(C)CC1)C(=O)Nc1cccc(-c2cccc(-c3nc4cc(F)ccc4[nH]3)c2)c1` (stereo not given) were, in that order, 100%, 78% and 23%.
For the compound `COc1ccc(NC(=O)[C@H](Cc2ccccc2)Nc2cc(C)nc(NCCc3cccs3)n2)cc1.O=C(O)C(F)(F)F`, the values for the Inhibition in the assay on Plasmodium falciparum [1], in the assay with Plasmodium falciparum [2] and with HepG2 were 100%, 83% and 12%, respectively.
As to `N#Cc1ccc(-c2ccc(C(=O)NCCCCN3CCC(c4ccc5c(c4OCc4ccncc4)CCCC5)CC3)cc2)cc1`, the Inhibition with Plasmodium falciparum [1] amounted to 81%; in the assay with Plasmodium falciparum [2] it was 57%; with HepG2, 41%.
The like results for `Cn1cncc1C(=O)Nc1cccc(-c2ccc(-c3nc4cc(C(F)(F)F)ccc4[nH]3)cc2)c1` were, in that order, 97%, 98% and 4%.
For `O=C(Nc1cccc(CN2CCCN(Cc3ccc(O)cc3)CC2)c1)c1ccc(-c2ccccc2)cc1.O=C(O)C(F)(F)F` the same measures were 100%, 93% and 33%.
